# What was measured:
# Format in all cases: functional
# [1] = molecular target: Solute carrier family 2, facilitated glucose transporter member 1 (Homo sapiens) (UniProt P11166); assay: ST_JUDE_LEISH: Cytotoxicity at 2uM final concentration against transgenic Leishmania Mexicana promastigotes LmGLUT1 that are glucose transport deficient and complemented with the human glucose transporter GLUT1. Activity is measured by DNA content using SYBR green in vitro
# [2] = molecular target: Hexose transporter 1 (Plasmodium falciparum) (UniProt O97467); assay: ST_JUDE_LEISH: Cytotoxicity at 2uM final concentration against transgenic Leishmania Mexicana promastigotes LmPfHT that are glucose transport deficient and complemented with the Plasmodium falciparum hexose transporter. Activity is measured by DNA content using SYBR green in vitro
# [3] = molecular target: Glucose transporter (Leishmania mexicana) (UniProt O61059); assay: ST_JUDE_LEISH: Cytotoxicity at 2uM final concentration against transgenic Leishmania Mexicana promastigotes LmGT2 that are glucose transport deficient and complemented with the L. Mexicana glucose transporter 2. Activity is measured by DNA content using SYBR green in vitro
# Solute carrier family 2, facilitated glucose transporter member 1 (Homo sapiens), sequence (P11166 whole entry): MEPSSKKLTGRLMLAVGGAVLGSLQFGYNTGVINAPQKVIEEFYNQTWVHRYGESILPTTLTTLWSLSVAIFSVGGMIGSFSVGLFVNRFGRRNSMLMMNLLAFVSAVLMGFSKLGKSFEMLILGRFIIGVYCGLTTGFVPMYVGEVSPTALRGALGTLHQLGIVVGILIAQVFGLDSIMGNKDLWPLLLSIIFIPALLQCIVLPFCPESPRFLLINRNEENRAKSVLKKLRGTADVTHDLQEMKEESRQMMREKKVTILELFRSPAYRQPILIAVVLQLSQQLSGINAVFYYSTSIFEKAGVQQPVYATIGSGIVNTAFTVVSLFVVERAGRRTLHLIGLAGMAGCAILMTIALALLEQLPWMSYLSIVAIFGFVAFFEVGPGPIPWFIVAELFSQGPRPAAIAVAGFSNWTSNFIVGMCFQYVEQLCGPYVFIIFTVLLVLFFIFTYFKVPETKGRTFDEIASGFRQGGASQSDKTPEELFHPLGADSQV
Structure (SMILES),inhibition [1],inhibition [2],inhibition [3]
Cc1ccc(CON2C(=N)N=C(N)NC2(C)C)cc1C,4.78%,3.55%,3.93%
CN1CCC(C(=O)N(Cc2ccc(-c3ccc(CNCCc4ccccc4)cn3)cc2)C2CCN(Cc3ccccc3)CC2)CC1,0.71%,1.1%,-0.74%
COc1cc(Br)c(S(=O)(=O)n2cc(CN3CCC(N)CC3)c3cc(Cl)ccc32)cc1OC,1.4%,2.11%,0.57%
COC(=O)c1cccc(CNCc2cccc(-c3ccc(-c4nc5cccc(C)c5[nH]4)cc3)c2)c1,11.9%,7.9%,8.52%
